These results are taken from PubChem BioAssay (NCATS).

Results filed as inconclusive are left out. The source made the active and inactive calls. The call rests on the fitted dose curve; in most records, active means well fitted curve in the direction sought with a large enough effect; inconclusive means small, poorly fitted or top-dose-only effect, or another doubt; inactive means no such curve, though single readings can be large; an effect the other way counts as inactive or inconclusive. Where a SMILES comes first, the peptide text is derived from it. [ ]: non-standard residue; d: D form. pGlu = O=C1CC[C@@H](C(=O)O)N1

The nature of test [1]: qHTS of pediatric cancer cell lines to identify multiple opportunities for drug repurposing: Primary screen for OHS-50 cells (AID 1347103). Further: nearly all actives have a fitted effect of over 40% in size. Further: potency means the concentration at half of the fitted maximal effect. Put shortly:
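Cells (500-1,000/well) rested 5 h, then received compounds for 48 h; metabolically active cells were measured by CellTiter-Glo luminescence. Final concentrations spanned up to 46 µM (MIPE, 11-point) or 0.59 nM-46 µM (NPC, 8-point) in primary screens, 11-point in follow-ups.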

Test [2] can be described thus: qHTS of pediatric cancer cell lines to identify multiple opportunities for drug repurposing: Primary screen for RD cells (AID 1347104). Further: nearly all actives have a fitted effect of over 55% in size. The method in brief:
(§1)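 Phenotypic viability qHTS, 48 h compound exposure, CellTiter-Glo luminescence read-out; multi-concentration dosing so that potency and efficacy derive directly from the primary screen's curves.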

Test [3] can be described thus: qHTS of pediatric cancer cell lines to identify multiple opportunities for drug repurposing: Primary screen for MG 63 (6-TG R) cells (AID 1347105). Further: nearly all actives have a fitted effect of over 50% in size. Put shortly: as §1
Test [4] can be described thus: qHTS of pediatric cancer cell lines to identify multiple opportunities for drug repurposing: Primary screen for control Hh wild type fibroblast cells (AID 1347106).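 Further: series mostly up to about 46 µM; a drop in luminescence marks cytotoxicity and a rise apparent proliferation; nearly all actives have a fitted effect of over 55% in size.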 The method in brief: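 Viability after 48 h compound treatment at 37C, 500-1,000 cells/well, read as ATP luminescence with CellTiter-Glo. Primary screens used 11-point (MIPE, 0.78 nM-46 µM) or 8-point (NPC, 0.59 nM-46 µM) final concentrations; follow-up screens used 11-point dilutions.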

A short description of test [5]: qHTS of pediatric cancer cell lines to identify multiple opportunities for drug repurposing: Primary screen for Rh30 cells (AID 1347107). Further: series mostly up to about 46 µM; nearly all actives have a fitted effect of over 75% in size. The method in brief: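 Cells (500-1,000/well) in growth media were settled 5 h at 37 degrees C, then given compounds for 48 h. Viability was read as CellTiter-Glo luminescence. Primary runs used MIPE at 11 points (0.78 nM-46 µM) and NPC at 8 points (0.59 nM-46 µM); follow-ups used 11 points.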

A short description of test [6]: qHTS of pediatric cancer cell lines to identify multiple opportunities for drug repurposing: Primary screen for Rh41 cells (AID 1347108).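 Further: series mostly up to about 46 µM; luminescence drop marks cytotoxic hits; nearly all actives have a fitted effect of over 70% in size.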 Put shortly:
as §1

On to `COC(=O)CCCCC(CCSS/C(CCO)=C(\C)N(C=O)Cc1cnc(C)nc1N)SC(C)=O` (stereo unspecified), for which the Potency entry in test [1], in test [2], in test [3], in test [4], in test [5] and in test [6] was “inactive” throughout.

In the case of `CC(C)NC(=O)c1ccc(C=O)cc1`, the Potency result in test [1], in test [2], in test [3], in test [4], in test [5] and in test [6] was “inactive” each time.

With `C[C@H]1C[C@H](O)c2ccsc2S1(=O)=O`, the Potency result in test [1], in test [2], in test [3], in test [4], in test [5] and in test [6] was “inactive” throughout.

Take `COc1cc(NS(=O)(=O)c2ccc(N)cc2)nc(C)n1`: the Potency result in test [1], in test [2], in test [3], in test [4], in test [5] and in test [6] was “inactive” each time.

Consider `CC(C)CCCC(C)NCCC(C)C` (stereo unspecified), for which the Potency entry in test [1], in test [2], in test [3], in test [4], in test [5] and in test [6] was “inactive” in each case.

Regarding `Nc1ccc(C(=O)OCC(O)CO)cc1` (stereo unspecified), the Potency entry in test [1], in test [2], in test [3], in test [4], in test [5] and in test [6] was “inactive” in each case.

As for `CCOC(=O)NNc1ccc(N(CC)CC(C)O)nn1` (stereo unspecified), the Potency result in test [1], in test [2], in test [3], in test [4], in test [5] and in test [6] was “inactive” each time.

For `Cc1ccc2ccc(Cl)cc2n1`, the Potency result in test [1], in test [2], in test [3], in test [4], in test [5] and in test [6] was “inactive” in each case.

As for `O=C1c2ccccc2CCc2ccccc21`, the Potency entry in test [1], in test [2], in test [3], in test [4], in test [5] and in test [6] was “inactive” in each case.

Take `COCCc1ccc(OCC2CO2)cc1` (stereo unspecified): the Potency result in test [1], in test [2], in test [3], in test [4], in test [5] and in test [6] was “inactive” each time.

As for `O=C(O)CCC(=O)OC[C@@H](NC(=O)C(Cl)Cl)[C@H](O)c1ccc([N+](=O)[O-])cc1`, the Potency entry in test [1], in test [2], in test [3], in test [4], in test [5] and in test [6] was “inactive” in each case.

`Cc1oc(=O)oc1COC(=O)[C@@H]1N2C(=O)[C@@H](NC(=O)[C@H](N)c3ccccc3)[C@H]2SC1(C)C`: the Potency entry in test [1], in test [2], in test [3], in test [4], in test [5] and in test [6] was “inactive” in each case.

Turning to `COc1cc(S(N)(=O)=O)cc(C(=O)O)c1OC`, the Potency result in test [1], in test [2], in test [3], in test [4], in test [5] and in test [6] was “inactive” in each case.

Turning to `CCOc1c(N2CCOCC2)cnn(C)c1=O`, the Potency result in test [1], in test [2], in test [3], in test [4], in test [5] and in test [6] was “inactive” in each case.

As to `CN1C(=O)c2ccccc2C1=O`, the Potency result in test [1], in test [2], in test [3], in test [4], in test [5] and in test [6] was “inactive” each time.

For `CCNC(=O)[C@@H]1CCCN1C(=O)[C@H](CCCN=C(N)N)NC(=O)[C@H](CC(C)C)NC(=O)CNC(=O)[C@H](Cc1ccc(O)cc1)NC(=O)[C@H](CO)NC(=O)[C@H](Cc1c[nH]c2ccccc12)NC(=O)[C@H](Cc1cnc[nH]1)NC(=O)[C@@H]1CCC(=O)N1` ([pGlu]HWSYGLRP-NHEt), the Potency result in test [1], in test [2], in test [3], in test [4], in test [5] and in test [6] was “inactive” in each case.

`Oc1cccc2[nH]ccc12`: the Potency entry in test [1], in test [2], in test [3], in test [4], in test [5] and in test [6] was “inactive” each time.

Take `CNC[C@H](O)[C@@H](O)[C@H](O)[C@H](O)CO`: the Potency entry in test [1], in test [2], in test [3], in test [4], in test [5] and in test [6] was “inactive” each time.

In the case of `NC(=O)NS(=O)(=O)c1ccc(Cl)cc1`, the Potency result in test [1], in test [2], in test [3], in test [4], in test [5] and in test [6] was “inactive” each time.

For `Cc1cc(CCCOc2c(C)cc(-c3noc(C(F)(F)F)n3)cc2C)on1`, the Potency in test [1] was 19.5 µM (active). For the same molecule, the Potency result in test [2], in test [3], in test [4], in test [5] and in test [6] was “inactive” throughout.

Turning to `C/C(=N/NC(=O)c1ccncc1)C(=O)O`, the Potency entry in test [1], in test [2], in test [3], in test [4], in test [5] and in test [6] was “inactive” each time.

As for `CC(=O)OC[C@H]1O[C@@H](OC(C)=O)[C@H](OC(C)=O)[C@@H]1OC(C)=O`, the Potency entry in test [1], in test [2], in test [3], in test [4], in test [5] and in test [6] was “inactive” each time.

Regarding `O=C(C1CCCCC1)N1CC(=O)N2CCCc3ccccc3C2C1` (stereo unspecified), the Potency entry in test [1], in test [2], in test [3], in test [4], in test [5] and in test [6] was “inactive” throughout.

Consider `CSCC[C@H](NC(=O)[C@H](Cc1c[nH]c2ccccc12)NC(=O)CCNC(=O)OC(C)(C)C)C(=O)N[C@@H](CC(=O)O)C(=O)N[C@@H](Cc1ccccc1)C(N)=O`, for which the Potency result in test [1], in test [2], in test [3], in test [4], in test [5] and in test [6] was “inactive” throughout.

On to `O=C(CCCCCCCCC#CI)Oc1ccccc1`, for which the Potency result in test [1], in test [2], in test [3], in test [4], in test [5] and in test [6] was “inactive” each time.

On to `CC(=O)OC/C=C(C)/C=C/C=C(C)/C=C/C1=C(C)CCCC1(C)C`, for which the Potency result in test [1], in test [2], in test [3], in test [4], in test [5] and in test [6] was “inactive” in each case.

As for `CC1(C)S[C@@H]2[C@H](NC(=O)C(c3ccccc3)S(=O)(=O)O)C(=O)N2[C@H]1C(=O)O` (stereo partly specified), the Potency entry in test [1], in test [2], in test [3], in test [4], in test [5] and in test [6] was “inactive” each time.

As to `CCOCCn1c(C2CCN(CCc3ccc(C(C)(C)C(=O)O)cc3)CC2)nc2ccccc21`, the Potency result in test [1], in test [2], in test [3], in test [4], in test [5] and in test [6] was “inactive” in each case.

As to `CCOc1ncc(F)c(=O)[nH]1`, the Potency entry in test [1], in test [2], in test [3], in test [4], in test [5] and in test [6] was “inactive” in each case.

Take `O=C(CCCl)NCCc1ccccc1`: the Potency entry in test [1], in test [2], in test [3], in test [4], in test [5] and in test [6] was “inactive” in each case.

For `O=C(O)c1cn(C2CC2)c2cc(Cl)c(F)cc2c1=O`, the Potency entry in test [1], in test [2], in test [3], in test [4], in test [5] and in test [6] was “inactive” throughout.
